# Screen size: about 230,000 compounds; about 310 (0.13%) were called active. Not shown: some 2% with an inconclusive outcome. The sample as a whole holds a higher share of actives than the screen did. Unmarked numbers belong to inactive results. The call rests on the fitted dose curve; in most records, active means well fitted activation curve with a large enough effect; inconclusive means small, poorly fitted or top-dose-only effect; inactive means no such curve, though single readings can be large or run the other way.
# Assay: qHTS Multiplex Assay to Identify Dual Action Probes in a Cell Model of Huntington: Cytoprotection (ATP); further: nearly all actives have a fitted effect of over 45% in size;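 on cytoprotection (ATP increase): toxic huntingtin expression switched on by the ecdysone agonist tebufenozide; % of control where 0% means no effect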
# Conditions: PC12 HTT-Q103 induced, ATP luminescence, 40 h; series mostly up to 56.4 µM; cytoprotection (ATP increase): at the top concentration
# Text: NIH Chemical Genomics Center [NCGC]
# NIH Molecular Libraries Probe Production centers Network [MLPCN]
# Assay Submitter (PI): Wei Zheng
# Huntington's disease is a neurodegenerative disorder caused by a trinucleotide repeat expansion in Exon 1 of the Huntingtin gene. The CAG trinucleotide encodes glutamine and polyglutamine expansions cause cell death in selective areas of the brain. Huntington polyglutamine repeats have the tendency to form aggregates which are observable in later stages of the disease. The exact nature of the aggregates, whether toxic, protective, or insignificant, is unclear.
# A stable PC12 cell line containing a gene fusion of Exon 1 of the Huntingtin gene linked to GFP under the control of the inducible ecdysone promoter were used as the cell-based model of Huntington Disease for high throughput screening. Exon 1 of the Huntingtin gene contained an expansion of 103 polyglutamines (Q103) which, when expressed, caused cell death and distinct, bright GFP aggregates. The amount of cell death and the size and intensity of GFP aggregates increased over time and induction level. The cell death were quantified with a measurement of ATP content in the cells. A maximal 40-50% of cell death was observed when the Huntington gene was induced in this cell line.
# We optimized this assay in a homogeneous 1536 well format. A quantitative high throughput screen (qHTS) was conducted on the PC12 cells which were induced to express the toxic fusion construct. Small molecules which prevented cell death were identified by using a luminescent ATP quantification method (Perkin Elmer's ATPlite).
# PC12 cells stably containing a construct with an ecdysone inducible promoter expressing GFP fused to the exon 1 of HTTQ103 (Huntington protein which containing a 103 ployglutamine expansion) were used.
# NCGC Assay Protocol Summary:
# Sequence, Parameter, Description
# 1, Reagent, 5 uL 1500 cells/well 1536 TC treated White clear bottom plate
# 2, Compound, 23 nL Tebufenozide inducer (100 nM final) to all columns
# 3, Compound, 23 nL 40 uM to 0.5 nM Libraries
# 5, Reagent, 5 ul ATPLite cell death assay reagent
# 6, Detector, 4 sec integration with a Viewlux Luminescent
# Media consisted of phenol red free DMEM + 5% equine serum (Hyclone # SH30072.03 ), 5% supplemented Bovine Calf Serum (Hyclone # SH30074.03 ), 1x pen/strep, no G418
# Control columns: 1 = DMSO, 2= 2 uM teb dilns (1:1), 4 = 100 nM Teb inducer. Sample columns received 100 nM Teb.
SMILES,cytoprotection (ATP increase),Potency
COc1ccc(NC(=S)NC2CCS(=O)(=O)C2)cc1 (centres undefined),2.72% [at 0.074 µM],
CC(=O)N1CCN(CC(=O)Nc2ccc(SC(F)F)cc2)CC1,,5.62 µM (active)
O=C(Nc1ccc(O)cc1)c1ccccc1O,-145%,
C=CC1=C2C=C(C3CC3)N(CC(C)C)C=C2C(=O)C(C)(OC(=O)c2ccco2)C1=O (centres undefined),-19.6% [at 10 µM],
COC(=O)c1cc(NC(=O)CN2CCN(C(C)=O)CC2)cc(C(=O)OC)c1,-18.4%,
C=C1O[C@@](CO)(n2cnc3c(N)ncnc32)[C@H](O)[C@@H]1O,-56.7%,
O=P(O)(O)OC[C@H](O)CO,2.81%,
COc1cc2c(cc1OC)CC(=O)N(CCCN(C)C[C@H]1Cc3cc(OC)c(OC)cc31)CC2,32.3%,
CSCCC(=O)N1CCCC(CNC(=O)c2ccccc2Cl)C1 (centres undefined),,2.82 µM (active)
CCOC(=O)C1=C(C)c2ccccc2OC1(C)C(=O)OCC (centres undefined),11.4%,
COCCN(C(=O)c1ccccc1F)c1c(N)n(Cc2ccccc2)c(=O)[nH]c1=O,6.32%,
COc1ccc(-c2noc(-c3cccc(OC)c3OC)n2)cc1OC,-59.3%,
O=C1C=C(c2ccccc2)CCC1,8.09%,
CCOC(=O)c1c(NC(=O)CSc2nnc(CNc3ccc(C)cc3C)o2)sc(C)c1C,33% [at 10 µM],
CC(C)(CNC(=O)c1ccc(Cl)c(S(=O)(=O)N2CCc3ccccc3C2)c1)N1CCOCC1,-28.4%,
OCC(CO)NC1C[C@](O)(CO)[C@@H](O)[C@H](O)[C@H]1O (some centres undefined),43.4%,
Nc1nc(CC(=O)CSc2ccc(Cl)cc2)nc(Nc2ccc(F)cc2)n1,-29.1% [at 10 µM],
COCOc1cc(OC)ccc1C(=O)/C=C/c1ccc([N+](=O)[O-])cc1,-28.1%,
COc1cccc(NC(=O)CN(C)CC(=O)Nc2ccc3c(c2)CCC3)c1,19.6% [at 10 µM],
CCCCCCCCCCCCCCCCO,inactive,
c1ccc(CSc2ncnc3c2sc2nc(N4CCOCC4)c4c(c23)CCCC4)cc1,-2.4%,
O=C(CSc1ncnc2c1nnn2Cc1ccc(F)cc1)NC1CCCC1,,1.26 µM (active)

SMILES,cytoprotection (ATP increase),Potency
C=C(C)C(=O)c1ccc(F)cc1,-4.25%,
Clc1ccc(C(Cn2ccnc2)OCc2ccsc2Cl)c(Cl)c1 (centres undefined),-66.1%,
CC1(C)O[C@@H]2C[C@@H]3[C@H]4C[C@@H](F)C5=CC(=O)C=C[C@]5(C)[C@@]4(F)[C@@H](O)C[C@]3(C)[C@]2(C(=O)CO)O1,23.8%,
NC(=O)C1CCN(C(=O)c2ccc(-c3ccccc3)cc2)CC1,inactive,
C/C=C(\C)C(=O)O[C@H]1CC(C)=C2C(=O)C=C(C)C2[C@@H]2OC(=O)[C@@](C)(OC(=O)C=C(C)C)C21 (some centres undefined),11.5%,
COc1cccc([C@@H]2Oc3ccc(Br)cc3C(=O)[C@H]2OC(=O)NCc2ccc3c(c2)OCO3)c1,-21.2%,
CC[C@H](C)[C@@H](NC(=O)O[C@@H]1C(=O)c2cc(OC)ccc2O[C@H]1c1cccc(OC)c1)C(=O)OC,-40.8%,
COc1cc2c(cc1OC)[C@@H](Cc1cc(OC)c(OC)c(OC)c1)[N+](C)(CCCOC(=O)CC/C=C/CCC(=O)OCCC[N+]1(C)CCc3cc(OC)c(OC)cc3[C@H]1Cc1cc(OC)c(OC)c(OC)c1)CC2 (some centres undefined),6.54%,
CC(=O)OC1C([N+]2(C)CCCCC2)C[C@H]2C3CC[C@H]4C[C@H](OC(C)=O)C([N+]5(C)CCCCC5)CC4(C)C3CCC12C (some centres undefined),-36.3%,
CCCCc1nnc(NC(=O)CSc2nc(C)cc(=O)[nH]2)s1,-6.82%,
CC(C)=CCN1CCC2(CCc3ccccc32)CC1,-37.2%,
C=C(C(C)=O)C(O)c1cccs1 (centres undefined),-12.9%,
COC(=O)C/C=C/[C@@H](C)[C@H](NC(=O)OCC(Cl)(Cl)Cl)c1ccccc1,-3.44%,
C/C(CC(=O)NC(C)c1ccccc1)=N\NC(N)=S (centres undefined),8.79% [at 10 µM],
COc1ccc(N=Nc2ccc(O)c(P(=O)(c3ccccc3)c3ccccc3)c2)cc1,13.4% [at 10 µM],
C=CC(C1=CC(=O)C=CC1=O)c1ccc(O)cc1 (centres undefined),14.6%,
COC(=O)C1=C(C(=O)OC)[C@@H]2Nc3ccccc3[C@@]23C[C@@H](C(=O)OC)N(S(=O)(=O)c2ccc([N+](=O)[O-])cc2)C3=N1,9.32% [at 10 µM],
COc1ccc(-c2nc3c(c4c2C[C@H](c2ccccc2)OC4)CN(C(=O)c2ccco2)CC3)c(C)c1,-10% [at 10 µM],
CCCCS(=O)(=O)N1C2=NC(C(=O)OC)=C(C(=O)OC)[C@@H]3N(Cc4ccccc4)c4ccccc4[C@]23C[C@H]1C(=O)OC,21.8% [at 10 µM],
COc1ccc(-c2nc3c(c4c2C[C@H](c2ccccc2)OC4)CN(C(=O)C2CC2)CC3)c(C)c1,6.89% [at 10 µM],
O=C(O)C1CCCN(CCC=C(c2ccccc2)c2ccccc2)C1 (centres undefined),-9.11%,
COC(=O)[C@@H]1CC2=CC(=O)CC[C@]2(C)[C@@]23O[C@@H]2C[C@@]2(C)[C@@H](CC[C@@]24CCC(=O)O4)[C@H]13,-18%,
